# Data as given in PubChem BioAssay (NCI).
# About 83,000 compounds went through this panel and 20% of them were active in at least one assay; those are over-represented in the sample as a whole.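 How to read the values: 0–100, growth inhibition (40 = 60% inhibited); 0, no net growth; -100 to 0, cell death (-40 = 40% of starting cells died; -100 = all dead).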 Values without a mark were called inactive. Active and inactive are the calls of the source. Rule for the calls: active = growth percent below 10; inactive = the rest.
# Assays:
# Test in all cases: NCI-60 one-dose screen, 48 h (100 = growth as untreated, 0 = no growth, -100 = all killed)
# Conditions in all cases: 10 µM unless noted
# SR leukemia = tested on: SR leukemia
# OVCAR-8 ovarian = tested on: OVCAR-8 ovarian
# OVCAR-5 ovarian = tested on: OVCAR-5 ovarian
# OVCAR-4 ovarian = tested on: OVCAR-4 ovarian
# SK-OV-3 ovarian = tested on: SK-OV-3 ovarian
# IGROV1 ovarian = tested on: IGROV1 ovarian
# OVCAR-3 ovarian = tested on: OVCAR-3 ovarian
# HS 578T breast = tested on: HS 578T breast
# NCI/ADR-RES ovarian = tested on: NCI/ADR-RES ovarian
# T-47D breast = tested on: T-47D breast
# BT-549 breast = tested on: BT-549 breast
# MDA-MB-435 melanoma = tested on: MDA-MB-435 melanoma
# SW-620 colon = tested on: SW-620 colon
# MCF7 breast = tested on: MCF7 breast
# HCT-116 colon = tested on: HCT-116 colon
# HCC-2998 colon = tested on: HCC-2998 colon
# KM12 colon = tested on: KM12 colon
# RPMI-8226 leukemia = tested on: RPMI-8226 leukemia
SMILES,growth (SR leukemia),growth (OVCAR-8 ovarian),growth (OVCAR-5 ovarian) [%],growth (OVCAR-4 ovarian),growth (SK-OV-3 ovarian),growth (IGROV1 ovarian),growth (OVCAR-3 ovarian),growth (HS 578T breast) [%],growth (NCI/ADR-RES ovarian),growth (T-47D breast),growth (BT-549 breast),growth (MDA-MB-435 melanoma),growth (SW-620 colon),growth (MCF7 breast),growth (HCT-116 colon),growth (HCC-2998 colon),growth (KM12 colon),growth (RPMI-8226 leukemia) [%]
Cc1cccc(/C=N/n2c(-c3ccc(Cl)cc3)nc3c(Br)cc(Br)cc3c2=O)c1,73.1%,32.5%,50.2,-3.16% (active),39.5%,31.9%,38.2%,65.1,30.5%,44.4%,88%,66%,59.1%,36.7%,22.2%,55.6%,52.4%,–
c1cc2c(cc1-c1cnc3nonc3n1)OCO2,21.4%,92.4%,93.7,95.3%,82.8%,102%,70.5%,99.1,93.2%,57.7%,95.2%,103%,83%,49.5%,102%,107%,74.8%,–
COc1ccccc1/C=C/C(=O)CCC(=O)O,89.1%,105%,104,104%,98.5%,110%,107%,96,107%,93.1%,113%,108%,107%,102%,101%,114%,114%,–
CCCCCCCCCCCCC1CCC(=O)O1 (configuration not stated),93.6%,–,–,94.1%,102%,86.7%,105%,108,100%,74.1%,96.5%,98.8%,90.3%,93.4%,95.2%,104%,100%,97.4
S=C(S)Oc1cccc2cccnc12,87.7%,108%,108,92.2%,100%,86.1%,120%,96.2,106%,107%,98.4%,104%,105%,95.8%,95.9%,113%,109%,–
CCN1C(=O)N(CC)C2C1NN=c1s/c(=C\c3ccco3)c(=O)n12 (configuration not stated),17%,27.8%,36.7,63.3%,31.6%,36.9%,-12% (active),29.6,9.31% (active),27.8%,53.9%,-56.9% (active),20.2%,12.1%,23.5%,–,15.9%,–
CCCCc1nc(Cl)c(C2CC(c3ccc(S(N)(=O)=O)cc3)=NN2c2ccc(C#N)cc2)[nH]1 (configuration not stated),80.5%,83.2%,88.5,98.2%,96.4%,93%,92.5%,79.4,107%,68.7%,80.6%,93.9%,91.8%,76.1%,85.8%,109%,99.8%,–
Nc1c(Br)cc2c(c1Br)Cc1cc(Cl)ccc1-2,80%,96.8%,93.2,95.1%,82.5%,84.3%,104%,91.9,95.8%,66%,128%,102%,98.2%,80.6%,97.1%,102%,98.7%,–
CN1C(=O)N(C)C2C1NN=c1s/c(=C\c3ccc(C(F)(F)F)cc3)c(=O)n12 (configuration not stated),16.8%,29.1%,49.3,63.8%,32.1%,46.4%,3.49% (active),18.5,15.4%,24.6%,50.4%,-52.1% (active),19.1%,12%,26.9%,54.9%,16.3%,–
O=C(NCCN1CCCC1)n1cc(-c2ccncc2)c(-c2cc(O)cc(Cl)c2)n1,49.6%,77.8%,113,118%,86.1%,109%,116%,99.6,101%,98%,111%,57.3%,115%,96.2%,75.3%,122%,108%,–
COc1ccccc1/C=N\Nc1ccc([N+](=O)[O-])cn1,104%,106%,108,115%,108%,102%,117%,124,107%,94.8%,101%,104%,–,96.2%,96.5%,100%,106%,–
C=C1C(=O)O[C@H]2[C@H]1CC/C(COC(=O)NCc1cn(C)c3ccccc13)=C\CC[C@@]1(C)O[C@@H]21,6.96% (active),4.58% (active),23,12%,60.2%,0.634% (active),-80.8% (active),49.6,19%,-54.1% (active),-54.3% (active),-30.4% (active),-48.4% (active),3.65% (active),-97.2% (active),49.1%,39.5%,–
CS(=O)(=O)c1ccc(C(=O)Nc2ccc(Cl)c(-c3ccccn3)c2)c(Cl)c1,9.7% (active),23.3%,33.6,26.8%,19.2%,25.2%,-11.1% (active),51.1,11.1%,16.6%,11.8%,14.1%,20.8%,20.4%,11.7%,5.78% (active),13.7%,–
O=C(Nc1cccc(-n2ccc3c(NC(=O)c4ccccc4)nccc32)c1)c1ccc(N2CCOCC2)c(C(F)(F)F)c1,2.76% (active),16.3%,41.1,51.7%,-6.21% (active),8.99% (active),26.9%,55.5,14.3%,7.57% (active),25.2%,5.17% (active),26.9%,14%,12.5%,–,7.93% (active),–
COc1cccc(NC(=O)OC(C)C)c1,92.4%,106%,96.4,93.1%,104%,99.7%,121%,99,98.4%,93.8%,103%,92.8%,–,102%,101%,96.7%,103%,–
COc1ccc2c(c1)C1=NN(C(=O)CO)[C@H](c3ccc(OC(F)(F)F)cc3)[C@@H]1CC2,69.2%,98%,108,89.5%,96.3%,72.3%,88.6%,85.7,85.5%,82.1%,127%,116%,–,83.2%,92.5%,91.9%,102%,–
COc1ccc(-n2c(COc3ccc(F)cc3)n[nH]c2=S)cc1,120%,112%,110,105%,109%,96.4%,103%,108,103%,101%,181%,105%,104%,107%,101%,113%,110%,–
c1ccc2oc(-c3cnc4nonc4n3)cc2c1,106%,93.6%,104,106%,84.8%,87.2%,108%,89.2,92.4%,79.7%,95.8%,109%,94%,88.5%,90.1%,120%,112%,–
CCCCOc1nc2ccccc2cc1/C=C/c1cc(/C=C/c2cc3ccccc3nc2OCCCC)n(-c2ccccc2)n1,98.7%,95.9%,102,109%,92.6%,97.9%,107%,87.6,106%,102%,93.2%,108%,101%,99.1%,93.1%,119%,103%,–
